Screening data (PubChem)
Compounds with a hit are over-represented: about 11% of the library has one in this group of screens.
VP16 counter – counter-screen for ROR gamma inhibitors: Gal4-VP16 reporter | AID 2546 | Drosophila S2 Gal4-VP16 UAS-luciferase, luminescence, 20 h | 310,000 tested, 3.5% active | Potency, µM (titrated, usually from 53.6 µM), hits mostly inhibitors;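 further: Gal4-VP16 expression switched on by copper sulfate through the metallothionein promoter; nearly all actives have a fitted effect of over 50% in size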
RORgamma inh – ROR gamma (mouse) transcription inhibition; AID 2551; 310,000 tested, 5.4% active; P51450; Drosophila S2 Gal4-RORgamma UAS-luciferase reporter, 20 h; Potency, µM (titrated, usually from 53.6 µM), actives largely listed as inhibitors; further: nearly all actives have a fitted effect of over 60% in size
Target sequence (P51450 whole entry, looked up, the tested form may be a part): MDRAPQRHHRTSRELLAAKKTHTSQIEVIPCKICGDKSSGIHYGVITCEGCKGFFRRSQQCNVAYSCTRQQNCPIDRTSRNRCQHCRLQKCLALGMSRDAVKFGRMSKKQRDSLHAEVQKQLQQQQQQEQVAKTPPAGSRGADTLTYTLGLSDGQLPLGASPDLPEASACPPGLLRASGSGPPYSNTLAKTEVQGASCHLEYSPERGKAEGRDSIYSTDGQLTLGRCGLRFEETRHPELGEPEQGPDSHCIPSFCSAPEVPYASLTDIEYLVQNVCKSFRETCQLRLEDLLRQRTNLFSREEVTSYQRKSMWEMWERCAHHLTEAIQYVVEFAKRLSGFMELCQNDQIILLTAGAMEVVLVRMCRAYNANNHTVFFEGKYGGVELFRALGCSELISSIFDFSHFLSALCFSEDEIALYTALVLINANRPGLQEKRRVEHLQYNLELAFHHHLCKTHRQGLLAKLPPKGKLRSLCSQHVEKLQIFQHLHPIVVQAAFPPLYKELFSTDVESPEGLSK
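Stable Schneider cell line, Gal4 DNA-binding domain fused to ROR gamma, UAS-luciferase. Cmpd 1 hr RT → CuSO4 700 uM final → 20 hr RT → luciferase reagent 10 min → luminescence.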
MCF10A rereplic – DNA re-replication induction in MCF 10a cells | MCF 10A DNA re-replication, Hoechst nuclear intensity, 48 h | Potency, µM (titrated, usually from 46.1 µM), actives largely listed as activators | 350,000 tested, 2.9% active | AID 624296; further: nearly all actives have a fitted effect of over 50% in size
IL-1B inflam inh – inhibitors of inflammasome signaling (IL-1 beta secretion); THP-1 LPS/ATP IL-1B secretion, AlphaLISA, 16 h; stronger effect = lower value; activity change, % at 57.5 µM; 360,000 tested, 4.7% active; in the data active means activity change below about -50%; inconclusive means mostly about -30% to -49%
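Secreted IL-1B measured by AlphaLISA bead assay after 16 h compound exposure of THP-1 cells; compounds (final up to 57.5 uM) added 1 h before LPS (250 ng/mL) and ATP (1.25 mM) stimulation; lower signal means less secretion.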
SW480 rerep – inducers of DNA re-replication in SW480 colon cancer cells; 340,000 tested, 1.8% active; Potency, µM (titrated, usually from 46.1 µM), usual class: activators; AID 624297; SW480 DNA re-replication, Hoechst DNA content imaging, 48 h; further: nearly all actives have a fitted effect of over 55% in size
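Quantitative HTS format with DMSO vehicle controls; 48 hr drug incubation at 37 C, then 40 min Hoechst staining and scanning imager measurement at 405 nm excitation.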
Numbers stand for hits; [ ] = another dose, or the depositor's remark. Unless noted, the call rests on the fitted dose curve; in most records, active means well fitted curve in the direction sought with a large enough effect; inconclusive means small, poorly fitted or top-dose-only effect, or another doubt; inactive means no such curve, though single readings can be large; an effect the other way counts as inactive or inconclusive.

For CSc1cnn(CCC#N)c(=O)n1 the results were IL-1B inflam inh inactive.
Screening CN(c1ccc(OCC(=O)NC2CCC(O)CC2)cc1)S(=O)(=O)c1ccc(Cl)cc1 (stereo unspecified) returned MCF10A rereplic inactive, IL-1B inflam inh inactive and SW480 rerep inactive.
For COc1ccccc1C1C([N+](=O)[O-])=CC([N+](=O)[O-])=CN1C (stereo unspecified) the results were VP16 counter 11µM, RORgamma inh inconclusive, MCF10A rereplic inactive, IL-1B inflam inh inactive and SW480 rerep inconclusive.
For N#Cc1ccc(CN2CCCC3(CCN(C(=O)c4csnn4)CC3)C2)cc1 the results were VP16 counter inactive and RORgamma inh inactive.
CCN(CC)S(=O)(=O)c1ccc(N/N=C/c2cc(OC)c(OC)cc2OC)nc1 was read as VP16 counter inactive, RORgamma inh inactive, MCF10A rereplic inconclusive, IL-1B inflam inh inactive and SW480 rerep inconclusive.
Screening O=C(N/N=C/C=C/c1ccco1)/C(=C/c1ccccc1)NC(=O)c1ccccc1 returned VP16 counter inconclusive, RORgamma inh 12.6µM, MCF10A rereplic inactive, IL-1B inflam inh inactive and SW480 rerep inactive.
For Nc1cc(-c2ccc(OC(F)(F)F)cc2)nn1-c1ccc(Cl)c(Cl)c1 the results were VP16 counter inactive, RORgamma inh inactive, MCF10A rereplic inconclusive, IL-1B inflam inh -65 and SW480 rerep inactive.
`CC1CC(C)CN(C(=O)C2CCN(S(=O)(=O)c3ccc4c(c3)CC(C)N4C(=O)C3CC3)CC2)C1` (stereo unspecified) gave VP16 counter inactive, RORgamma inh inactive, MCF10A rereplic inactive, IL-1B inflam inh inconclusive and SW480 rerep inactive.
Screening COc1ccccc1-c1nnc(SC/C(O)=C(\C#N)c2nc3ccccc3[nH]2)n1C1CCCCC1 returned VP16 counter 11.2µM, RORgamma inh 7.08µM, MCF10A rereplic inconclusive, IL-1B inflam inh inconclusive and SW480 rerep inactive.
`O=P1(O)Cc2ccccc2-c2ccccc21` gave MCF10A rereplic inactive, IL-1B inflam inh inactive and SW480 rerep inactive.
Screening COc1cccc2c1C(=O)c1c(O)c3c(c(O)c1C2=O)C[C@](O)(C(=O)CO)C[C@H]3O[C@@H]1C[C@H](N)[C@H](O)[C@H](C)O1 returned VP16 counter 7.08µM and RORgamma inh 1.12µM.
`COCCNc1nc(NCc2ccccc2)nc2ccsc12` gave IL-1B inflam inh inactive.
For Clc1ccc(-c2csc(Nc3cccnc3)n2)cc1 the results were VP16 counter inactive, RORgamma inh inactive, MCF10A rereplic inactive, IL-1B inflam inh -80 and SW480 rerep inactive.
O=C(NCCS(=O)(=O)N1CCN(c2ccccc2F)CC1)c1ccc2c(c1)OCO2 was read as MCF10A rereplic inactive, IL-1B inflam inh inactive and SW480 rerep inactive.
For Cc1ccc(-c2nnc(N3CCC(C)CC3)c3ccccc23)cc1C the results were VP16 counter 17.8µM, RORgamma inh 20µM, MCF10A rereplic inconclusive, IL-1B inflam inh -94.7 and SW480 rerep inactive.
Screening CCOC(=O)C1CCN(C(=O)C(C)N(c2ccc(Oc3ccccc3)cc2)S(C)(=O)=O)CC1 (stereo unspecified) returned VP16 counter 20µM, RORgamma inh inactive, MCF10A rereplic inactive, IL-1B inflam inh inactive and SW480 rerep inactive.
For Cc1noc(C)c1COc1ccc(CC(=O)NC2CCCCCC2)cc1 the results were VP16 counter inactive, RORgamma inh inactive, MCF10A rereplic inactive, IL-1B inflam inh inactive and SW480 rerep inactive.
CC1CCN(Cc2nc(Cl)c3c4c(sc3n2)CCC4)CC1 was read as VP16 counter inconclusive, RORgamma inh inactive, MCF10A rereplic inactive, IL-1B inflam inh -96.1 and SW480 rerep inactive.
Screening O=C(NC(=S)NNC(=O)c1cccs1)c1ccco1 returned VP16 counter inconclusive, RORgamma inh 2.82µM, MCF10A rereplic inactive, IL-1B inflam inh inactive and SW480 rerep inactive.
For CC(=C/c1ccco1)/C=N/NC(=O)c1ccncc1 the results were VP16 counter inactive, RORgamma inh inactive, MCF10A rereplic inconclusive and SW480 rerep inactive.
CCOc1ccc(S(=O)(=O)n2ccc(C)n2)c2ccccc12 was read as VP16 counter inactive, RORgamma inh inconclusive, MCF10A rereplic inactive, IL-1B inflam inh -53 and SW480 rerep inactive.
For CCNC(=S)Nc1cc(OC)c(NC(=O)c2ccco2)cc1OC the results were VP16 counter inactive, RORgamma inh 12.6µM, MCF10A rereplic inactive, IL-1B inflam inh inactive and SW480 rerep inactive.
Screening COC(=O)C1=C(C)NC(=O)/C1=C\c1cc(C)n(-c2ccccc2C)c1C returned VP16 counter inactive, RORgamma inh inactive, MCF10A rereplic inactive, IL-1B inflam inh inactive and SW480 rerep inactive.
